Among all 340,000 compounds or so, about 6,200 (1.8%) were called active. Not shown: some 10% with an inconclusive outcome. This excerpt belongs to a sample that is enriched for actives. A number with no mark means an inactive call. The call rests on the fitted dose curve; in most records, active means well fitted activation curve with a large enough effect; inconclusive means small, poorly fitted or top-dose-only effect; inactive means no such curve, though single readings can be large or run the other way.
Potency means the concentration at half of the fitted maximal effect.

The nature of the test: A quantitative high throughput screen for small molecules that induce DNA re-replication in SW480 colon adenocarcinoma cells. Further: nearly all actives have a fitted effect of over 55% in size. On re-replication activation: % of control where 0% means no effect. The settings on record: Hoechst DNA content imaging, 48 h; series mostly up to 46.1 µM; re-replication activation: at the top concentration. The method in brief: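 Per well, 250 cells were exposed to pinned compound for 48 hr. Nuclear DNA was visualised with Hoechst (40 min, 37 C) and total object intensity recorded by fluorescence scanning.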
On to `c1ccc2sc(SNC3CCCCC3)nc2c1`, for which the “re-replication activation” value is -0.432%.

As to `COc1ccc2c3c1O[C@H]1C[C@@H](O)C=C[C@@]31CCN(C)C2`, the Potency entry is “inactive”.

Turning to `CN1CCCC(=C(c2cccs2)c2cccs2)C1`, the “re-replication activation” value is 1.53%.

As to `CCOC(=O)C1(c2ccccc2)CCN(CC(O)c2ccc(NC(C)=O)cc2)CC1` (stereo not given), the “re-replication activation” value is -3.4%.

Consider `Nc1ccc(Cc2ccc(N)c(Cl)c2)cc1Cl`, for which the “re-replication activation” value was 9.5%.

On to `CC1CCCN1CCC(C(N)=O)(c1ccccc1)c1ccccc1` (stereo not given), for which the “re-replication activation” value was -1.97%.

As to `CC(=O)OC1C2(CC3N4C(=O)C5(CO)SSC4(CC31O)C(=O)N5C)OC(C)C(C)(C)C2=O` (stereo not given), the Potency was 0.461 µM (active).

Consider `CNC(C)[C@@H](O)c1ccccc1` (stereo not given in full), for which the “re-replication activation” value was -0.112%.

As for `O=C(N/N=C/c1ccc([N+](=O)[O-])o1)c1cc([N+](=O)[O-])cc([N+](=O)[O-])c1O`, the “re-replication activation” value is -4.03%.

For `CC(C)(C)CC(=O)Nc1nnc(SCC(=O)NCc2cccs2)s1`, the “re-replication activation” value was -40.7%.

`Cc1ncsc1CCCl`: the “re-replication activation” value was -7.55%.

In the case of `CCNC[C@H](O)c1cccc(O)c1`, the “re-replication activation” value was -5.95% [at 20.6 µM].

Turning to `CCC(C)n1c(O)c(/C=N/Nc2nc3c(c(=O)n(C)c(=O)n3C)n2C)c(=O)[nH]c1=S` (stereo not given), the Potency is 23.1 µM (active).

Turning to `CC1CNCCN1c1ccc(Cl)cc1` (stereo not given), the “re-replication activation” value is -3.4%.

Consider `CCOc1ccc(S(=O)(=O)NCc2ccc3c(c2)OCO3)cc1C`, for which the “re-replication activation” value is -55%.

On to `CC1([N+](=O)[O-])COP(=O)(Nc2ccc(F)cc2)OC1` (stereo not given), for which the “re-replication activation” value was -4.51%.

As for `C[C@]12CCCCC1=CC(=O)C1C2CC[C@@]2(C)C1C[C@@H](F)[C@@H]2O` (stereo not given in full), the “re-replication activation” value was -6.07%.

Consider `COc1cc(-n2c(=S)[nH]c3ccc(C)cc3c2=O)c(Cl)cc1Cl`, for which the Potency is 18.4 µM (active).

`Fc1ccc(N2CCN(Cc3ccc4c(c3)OCO4)CC2)cc1`: the “re-replication activation” value is -17%.

For the compound `CCOP(=O)(OCC)C(Nc1cccc(C)c1)c1ccc(F)cc1` (stereo not given), the “re-replication activation” value was -39.1%.

The values are drawn from PubChem BioAssay AID624297 (National Center for Advancing Translational Sciences (NCATS), 2012).
